Drawing on PubChem BioAssay (Tox21), this text covers Potency and caspase activation for 40 molecules.

Results filed as inconclusive are left out. Where a call stands in place of a potency, no number is given. Calls of active or inactive are those of the source. The call rests on the fitted dose curve; in most records, active means well fitted activation curve with a large enough effect in the repeat runs; inconclusive means weak or mixed curves; inactive means flat fitted curve, though single readings scatter.
Potency means the concentration at half of the fitted maximal effect.

This assay can be described thus: Caspase-3/7 induction in HepG2 cells by small molecules, qHTS assay (AID 1346978). Further: nearly all actives have a fitted effect of over 15% in size. Conditions: HepG2 caspase-3/7 activation, Caspase-Glo luminescence, 17 h; series mostly up to 92.4 µM. An excerpt:
National Center for Advancing Translational Sciences [NCATS] NIH Chemical Genomics Center [NCGC] U.S. Environmental Protection Agency [EPA] National Institutes of Environmental Health Sciences [NIEHS] National Toxicology Program [NTP] Assay overview: Apoptosis is a process of programmed cell death and plays a central role in the development of multicellular organisms. It is a highly regulated process and induces cell death by activating caspases, which are the members of cysteine aspartic acid-specific protease (caspase) family. Caspases involved in apoptosis are classified by their mechanism of action as initiator caspases (caspase-2, -8, -9 and -10) and executioner caspases (caspase-3, -6, and -7). Inhibition of apoptosis results in number of cancers, autoimmune diseases, inflammatory diseases and viral infection. To identify small molecule compounds that induce apoptosis, a homogeneous, luminescent Caspase-Glo 3/7 assay was used. Wild type HepG2 cells were used to screen Tox21 libraries for identifying caspase-3/7 activity inducers.
Assay Protocol Summary: HepG2 cells were dispensed at 2,000 per well in 5uL of culture medium into white solid bottom 1536-well plates (Corning Life Sciences, Corning, NY) using a Multidrop Combi (Thermo Scientific, Waltham, MA) dispenser. The assay plates were incubated at 37 C and 5% CO2 for 5hr, and then 23nL of compounds dissolved in DMSO and positive control were transferred using a Pintool station (Wako, San Diego, CA). The assay plates were incubated at 37C and 5% CO2 for 17hr. For caspase-3/7 activity read, 4uL of Caspase-Glo 3/7 reagent (Promega Corporation, Madison, WI) was added to each well of the assay plates using Flying Reagent Dispenser (FRD, Aurora Discovery, San Diego, CA) and incubated the assay plates at room temperature for 30min. The luminescence signal was quantified using a ViewLux plate reader (Perkin Elmer, Shelton, CT).
(Quantitative high-throughput screening tests each substance at several concentrations.)
Take `CC(C)OC(=O)C(O)(CC(=O)O)CC(=O)O`: the Potency entry was “inactive”. In the case of `O=C(O)CN(CCN(CC(=O)O)CC(=O)O)CC(=O)O`, the caspase activation was -0.861% [at 3.27 µM] (inactive). Consider `CCO[Si](OCC)(OCC)OCC`, for which the Potency result is “inactive”. `OC/C=C/CO`: the Potency entry was “inactive”.

With `COCCOc1cc2cc(C(=O)NC3CCN(C(C)C)CC3)n(CC(=O)Nc3ccc(Cl)cn3)c2cn1`, the Potency result was “inactive”. With `CC/C=C\CCCCCO`, the Potency entry is “inactive”.

`CCCC(=O)OCCc1ccccc1`: the Potency entry was “inactive”. For the molecule `COc1cc(/C=C/c2ccccc2)oc(=O)c1`, the Potency entry is “inactive”. In the case of `CC1=Nc2ccccc2C1(C)C`, the Potency entry was “inactive”. On the same count and under the same terms, the entry for `CC(C)(c1cc(Br)c(OCC(Br)CBr)c(Br)c1)c1cc(Br)c(OCC(Br)CBr)c(Br)c1` (stereo not given) is “inactive”; for `COC(=O)C1=C(C)NC(C)=C(C(=O)OCCN2CCN(C(c3ccccc3)c3ccccc3)CC2)C1c1cccc([N+](=O)[O-])c1` (stereo not given) it is “inactive”. On the same count and under the same terms, then `O=C(O)c1cc(N=Nc2ccc([N+](=O)[O-])cc2)ccc1O`, with “inactive”. The same measure, in the same setting: the entry for `CCCc1ccc(OCC(=O)N2CCN(C(=O)COc3ccc(CCC)cc3OC)CC2)c(OC)c1` is “inactive”; for `CCCC(=O)OCOC(=O)C1=C(C)NC(C)=C(C(=O)OC)C1c1cccc(Cl)c1Cl` (stereo not given) it is “inactive”; for `CNC(=O)c1ccccc1Sc1ccc2c(/C=C/c3ccccn3)n[nH]c2c1` it is “inactive”. `CC[N+](CC)(CC)CCOc1ccc(/C=C/c2ccccc2)cc1`: the Potency entry was “inactive”. `CCN(CCN)c1cccc(C)c1`: the Potency result is “inactive”. Take `O=c1[nH]c(=O)n([C@H]2C[C@H](O)[C@@H](CO)O2)cc1F`: the Potency entry was “inactive”. `CCN(CC)C(=O)c1cc(S(=O)(=O)Cc2ccccc2)c(N2CCC(c3ccccc3)CC2)cc1N(CC)CCN(C)C`: the Potency is 19.1 µM (active).

Take `CC(C)(C)c1ccc(C(O)CCCN2CCC(C(O)(c3ccccc3)c3ccccc3)CC2)cc1` (stereo not given): the Potency is 11.9 µM (active). `CC(CCc1ccccc1)NCC(O)c1ccc(O)c(C(N)=O)c1` (stereo not given): the Potency result was “inactive”. As to `c1ccc(SSc2ccccc2)cc1`, the Potency entry was “inactive”. For the molecule `Cc1ccc(-c2ccccc2)cc1`, the Potency entry is “inactive”. `COc1cc(C)ccc1O`: the Potency entry is “inactive”.

On to `c1cnccn1`, for which the Potency entry was “inactive”. `C1CCC(SSC2CCCCC2)CC1`: the Potency result was “inactive”. Regarding `O=C(O)O`, the caspase activation was 0.0124% [at 8.39 µM] (inactive). Take `CC(C)(C)NSc1nc2ccccc2s1`: the Potency result is “inactive”. Turning to `CC(C)Cn1cnc2c(N)nc3ccccc3c21`, the caspase activation is -2.38% [at 19 µM] (inactive). With `CC(C)(C)C1CCC(=O)CC1`, the Potency entry was “inactive”. For the molecule `S=c1nccc[nH]1`, the Potency entry was “inactive”. Regarding `Cc1cccc(C)c1NC(=O)c1ccc(N)cc1`, the Potency result is “inactive”. In the case of `c1ccsc1`, the Potency entry is “inactive”. For the molecule `O=C(Nc1ccc2c(O)c(N=Nc3ccc(N=Nc4ccc(S(=O)(=O)O)cc4)cc3)c(S(=O)(=O)O)cc2c1)c1ccccc1`, the Potency entry was “inactive”. `Cc1cccc2cccnc12`: the Potency result was “inactive”. With `CC(C)NC[C@@H](O)COc1ccc(CC(N)=O)cc1`, the Potency entry was “inactive”.

For `C#C[C@]1(OC(C)=O)CC[C@H]2[C@@H]3CCC4=C/C(=N/O)CC[C@@H]4[C@H]3CC[C@@]21CC`, the Potency entry was “inactive”.

Take `O=[N+]([O-])c1cccc(C(F)(F)F)c1`: the Potency entry is “inactive”. `CC(C)=CCC1=C(O)c2ccccc2C(=O)C1=O`: the Potency entry was “inactive”. Take `CCCCCCCCCCCCCC[N+](C)(C)Cc1ccccc1`: the Potency was 62.1 µM (active).
